For three molecules, growth results are on record in PubChem BioAssay (NCI).

Each structure is given as a SMILES string. About 83,000 compounds went through this panel and 20% of them were active in at least one assay; those are over-represented in the sample as a whole.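 Assay: single dose, 48 h. Readout: percent growth (0 = no net growth; negative = cell death). Active: <10.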 A number with no mark means an inactive call.

For this assay, the system named is MDA-MB-468 breast. Nature of the assay: NCI-60 one-dose screen, 48 h (100 = growth as untreated, 0 = no growth, -100 = all killed). Conditions: 10 µM unless noted.
In the case of `CCOC(=O)/C(=C\c1ccccc1Cl)P(=O)(OCC)OCC`, the growth is 43.5%.

For `Cn1cc(-c2cc(N)n3nc(-c4cn(C)c5ccc(F)cc45)cc3n2)c2cc(F)ccc21`, the growth is 12.3%.

For `COc1ccc(S(=O)(=O)Oc2ccc(-c3sc4cc(OS(=O)(=O)c5ccc(OC)cc5)ccc4c3C(=O)c3ccc(OCCN4CCCCC4)cc3)cc2)cc1`, the growth is 94.3%.
